Screening results deposited in PubChem BioAssay by National Center for Advancing Translational Sciences (NCATS).
The entries come from a sample that favours hits as a whole.
Pf Dd2 inh – qHTS Primary assay for Inhibitors of Plasmodium falciparum Dd2 growth in vitro. AID 1347417, 2020. P. falciparum Dd2 growth, SYBR Green, 72 h. 4.3% of 120,000 active. Potency, µM (titrated, usually from 28.9 µM), inactives show at the highest dose activity, negative = inhibition, actives largely listed as inhibitors; active = well fitted inhibition curve with a large enough effect;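 also: plate controls were DMSO vehicle for no effect and reference drug for full effect; nearly all actives have a fitted effect of over 65% in size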
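Infected erythrocytes (Dd2, 0.3% parasitemia, 2.5% hematocrit final) are added to compound in RPMI-1640/Albumax II medium, grown 72 h at 37C in low oxygen, then lysed with saponin/Triton-X containing SYBR Green and read by fluorescence.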
* hit, by the source's call; i = inactive; [ ] = dose if it differs, or a comment. Potency is read from the fitted curve at half-maximal effect.

SMILES | Pf Dd2 inh
Cn1cc(CN2CCN3C(=O)N(C4CCCCC4)C[C@H]3C2)cn1 | i
COc1cc(CNC(=O)C2Cn3cccc3C(=O)N2)cc(OC)c1 (stereo not given) | 32%
CCC(=O)N1CCc2cc(Br)cc(S(=O)(=O)N3CCCC(C(=O)Nc4cc(C)ccc4OC)C3)c21 (stereo not given) | i
COc1cccc(CC(=O)N2CCCC3(C2)NC(=O)N(Cc2ccc(Cl)cc2)C3=O)c1 (stereo not given) | i
COc1ccc(NC(=O)COc2ccc(-c3nnc4n3CCCC4)cc2)cc1OC | 8.9µM*
Cc1nc(-c2cn(C3CCCN(C(=O)c4ccc5c(c4)OCO5)C3)nn2)no1 (stereo not given) | -3%
CCC(=O)C1=C(c2ccc(F)cc2)N(C(=O)CC)n2c(nnc2-c2ccc(OC)cc2)S1 | 3.2µM*
CCCn1c(C)cnc1C1CCN(C(=O)NC(C)C)C1 (stereo not given) | 5%
COCCN1CCN(C[C@@H]2C=C(C)[C@H](Cc3nnc(COc4ccc(F)cc4)o3)C[C@H]2C(C)C)CC1 | 5µM*
CC(=O)N1CCN(c2cc(-c3noc([C@@H]4CCCN4Cc4ccc(N(C)C)cc4)n3)ccn2)CC1 | i
Cc1ccc(CN(Cc2cccn2-c2nnc(N3CCCC3=O)s2)C(=O)Nc2ccccc2Cl)cc1 | 11µM*
COC(=O)c1c(NC(=O)COc2c(C)ccc(C)c2C)sc2c1CCC(C)C2 (stereo not given) | 26%
CCOC(=O)c1[nH]c(C)c(CCC(=O)N2CCN(c3ccc(Cl)cc3)CC2)c1C | 3.5µM*
COCc1cc(Cn2cc(-c3cncnc3)nn2)[nH]n1 | -6%
CS(=O)(=O)N1C[C@H]2CCN(C(=O)c3c(F)cccc3F)C[C@H]21 | -19%
N#Cc1ccc(S(=O)(=O)N2CCCC(CO)CCNC(=O)CC2)cc1 (stereo not given) | -25%
CCOCCN1C(=O)COC[C@@H]1[C@H](O)c1ccc(NC(=O)Nc2ccccc2)cc1 | -14%[44.1 µM]
O=C(C1CCCCC1)N1CC[C@H](c2nc3ccccc3s2)C1 | -26%[44.1 µM]
CC(C)C[C@@H]1N[C@H](C(=O)NC2CCC2)Cc2cn(Cc3ccccn3)c3cccc1c23 | 11µM*
CC(C)c1nc2c(c(-c3ccc(O)cc3)n1)CCN(CC1CCCCC1)CC2 | 1.1µM*
CCC(C)NC(=O)c1sc2nc(C)c(C(=O)Nc3ccc(Cl)cc3)c(-c3ccc(Br)cc3)c2c1N (stereo not given) | 18%
Cc1ccc(N2CCC(NC(=O)CC(C)C)C2=O)cc1C (stereo not given) | -14%
CCc1ccccc1NC(=O)Cn1c(N(C)Cc2ccccc2)nc(C)cc1=O | -8%
CC(C)(C)CC(=O)NC1CCN(c2cnn(Cc3ccccc3)c(=O)c2)CC1 | i
CC(=O)N1CCC(N[C@@H]2CO[C@H](CNC(=O)c3ccccc3)[C@H]2O)CC1 | 34%[44.1 µM]
SMILES | Pf Dd2 inh
COc1ccc(-c2nc3ccc(-c4ccc5c(c4)OCO5)cc3o2)c(OC)c1OC | -25%
CCn1c(=O)n(-c2ccc3c(c2)OCO3)c2nc(-c3cccc(OC)c3OC)nc(C(N)=O)c21 | 6%
CN(C)C(=O)c1n[nH]c2c1CN(C(=O)CCc1ccccc1)CC2 | -22%
COc1ccc(C(=O)Nc2c(C(=O)c3ccc(F)cc3)oc3ccccc23)cc1 | 56%
COCCN(C)C[C@H]1C[C@H](CO)CN(C(=O)c2cc(Cl)cc(OC)c2)C1 | -28%
Cc1ccc2nc(CO[C@H]3CN(Cc4cn(C)c5ccccc45)C[C@H]3F)[nH]c2c1 | -14%[44.1 µM]
Cc1ccc(Cn2nc3n(c2=O)-c2cc(Cl)ccc2OC3)cc1 | 15%
CNC(=O)[C@@H]1C[C@@H](n2cc(CN(C)C(=O)Nc3ccc(F)cc3)nn2)CN1 | -3%
Cc1ccc(F)c(C(=O)N[C@H](Cc2ccccc2)C2CC(O)C2)c1Cl (stereo not given in full) | -8%
Cc1cc(C(=O)NCc2ccc(F)cc2)c2c(C3CCNC3)noc2n1 (stereo not given) | 15%
CN(C1CCc2nn(CC3CC3)c(=O)n2CC1)S(=O)(=O)Cc1ccccc1 (stereo not given) | i
O=S(=O)(c1cnc[nH]1)N1CCC(c2nc(-c3ccccc3)no2)C1 (stereo not given) | 7%[5.79 µM]
COc1ccc(Nc2nc(-c3ccccc3)c3cc(Br)ccc3n2)cc1 | -18%
Cc1ccc(NC(=O)Cn2ccn3nc(-c4ccccc4)c(CO)c3c2=O)c(Cl)c1 | 26%
CCN1CCN(C(=O)c2ccc3c(c2)N(Cc2ccccc2F)C(=O)c2ccccc2S3=O)CC1 (stereo not given) | 0.28µM*
